D3 antag = antagonists of human D3 dopamine receptor; AID 652054; D3R cells, DiscoveRx beta-arrestin luminescence, antagonist mode; stronger effect = lower value; actives 2.5% (n = 360,000); max response, negative = inhibition, %; in the data active = max response below about -50%; inconclusive = no clear call, values can overlap the other calls; note: % is set by controls: 0 for no effect and ±100 for the full control effect
Target sequence (P35462 whole entry, looked up): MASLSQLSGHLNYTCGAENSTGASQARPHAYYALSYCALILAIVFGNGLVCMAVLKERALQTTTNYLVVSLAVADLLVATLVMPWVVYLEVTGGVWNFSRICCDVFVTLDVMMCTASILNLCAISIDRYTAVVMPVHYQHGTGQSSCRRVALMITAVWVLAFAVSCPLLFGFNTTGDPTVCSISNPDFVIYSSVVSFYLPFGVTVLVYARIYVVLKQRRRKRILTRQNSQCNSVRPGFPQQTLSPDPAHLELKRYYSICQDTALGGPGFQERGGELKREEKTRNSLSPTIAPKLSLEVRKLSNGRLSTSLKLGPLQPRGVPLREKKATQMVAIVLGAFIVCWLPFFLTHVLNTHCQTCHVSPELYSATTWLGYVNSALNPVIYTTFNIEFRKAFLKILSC
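Cells plated overnight at 1500 cells/well, then exposed to library compounds with dopamine controls for 90 minutes at 37 degrees C. DiscoveRx reagent added for 30–60 minutes at room temperature; luminescence read, quantitative HTS format.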
TSG101-PTAP inh = blocks PTAP/TSG101 interaction to inhibit HIV-1 budding | Fluorescence polarization, FITC-PTAP peptide / Tsg101 binding | Q99816 | 340,000 tested, under 10 active | AID 493005 | Potency, µM (doses to about 115 µM), for the others: top-dose activity change, negative = inhibition, hits mostly inhibitors; active = well fitted inhibition curve with a large enough effect in the main read-out, with a control signal flat, not every such curve was filed as active; inconclusive = small, poorly fitted or top-dose-only effect, or effect the other way, or a change in a side signal; inactive = no such curve, though single readings can be large or run the other way; note: potency is the fitted concentration of half-maximal effect; % of control where 0% means no effect
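Fluorescence anisotropy tracks displacement of a FITC-tagged PTAP peptide (50 nM) from the Tsg101 binding domain (10 uM), following a 20 min room-temperature incubation at pH 7.5.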
Rango release inh = prevents RanGTP from dissociating the Rango-importin beta complex; O95149+P62826; Biochemical FRET Rango-importin beta, RanGTP-induced dissociation; Potency, µM (highest dose often 46.1 µM), without a hit: at the top dose activity change, negative = inhibition; actives 0.071% (n = 340,000); note: potency is the fitted concentration of half-maximal effect; % of control where 0% means no effect; nearly all actives have a fitted effect of over 45% in size
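FRET read at 45 min, room temperature: inhibitors block the CFP/YFP signal rise when RanGTP (0.6 uM Ran, 2 mM GTP, 0.2 uM RCC1) frees Rango (0.1 uM) from importin beta (0.25 uM). Pre-read after 5 min compound exposure flags interference.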
MmCpn inh = M. maripaludis TRiC chaperonin inhibition; purified Mm-Cpn ATPase, ADP Transcreener TR-FRET; Potency, µM (doses to about 76.9 µM), for the others: top-dose activity, negative = inhibition, actives largely listed as inhibitors; actives 0.031% (n = 330,000); active = well fitted inhibition curve with a large enough effect; inconclusive = small, poorly fitted or top-dose-only effect; note: potency is the fitted concentration of half-maximal effect; % is set by controls: 0 for no effect and ±100 for the full control effect; nearly all actives have a fitted effect of over 80% in size
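Purified archaeal chaperonin (25 nM final) was preincubated with compound for 10 min at 37°C, then ATP (10 uM final) was added for 30 min at 37°C in Tris pH 7.4/KCl/MgCl2/DTT buffer. ADP was quantified by HTRF Transcreener TR-FRET.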
D3 ag = activates the human D3 dopamine receptor | P35462 | D3R DiscoveRx beta-arrestin cells, luminescence, 90 min | max activation, % | actives 0.58% (n = 410,000) | AID 652048; in the data active = max activation above about 30%; note: 0% is about no effect
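Agonist-mode cell screen: cells plated at 1500/well and incubated overnight at 37 °C, then exposed to library compounds for 90 min at 37 °C. Detection reagent was added for 30–60 min at room temperature, and luminescence was read.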
Rango complex inh = Rango-importin beta binding inhibition; Rango CFP/YFP FRET sensor + importin beta, 45 min; Potency, µM (highest dose often 92.2 µM), for the others: top-dose inhibition of complex formation; actives 0.031% (n = 340,000);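 note: potency is the fitted concentration of half-maximal effect; 0% = DMSO wells and 100% = buffer wells lacking importin beta; nearly all actives have a fitted effect of over 15% in size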
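FRET biosensor (snurportin 1 IBB flanked by EYFP and cerulean), 50 nM, with compound 5 min, then 0.125 microM importin beta in PBS, 1 mM DTT, 0.02% Tween-20, 0.1% BSA. CFP/YFP ratio read after 45 min at room temperature; pre-read flags interference.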
Starred values were filed as active, the others as inactive; ! = a repeat was not active. Only some compounds are listed: those with a hit (about 2.9% of all), similar ones and a draw of the others. Unless noted, calls come from the whole dose curve.

COc1cccc(CNS(=O)(=O)c2cccc(S(=O)(=O)N3CCOCC3)c2)c1 was read as D3 antag 12, TSG101-PTAP inh -1%, Rango release inh 11%, MmCpn inh 0%, D3 ag 7 and Rango complex inh 0%.
For COc1ccc(-c2oc3ccc(N4CCOCC4)cc3c2C#CC2(O)CCCCC2)cc1 the results were D3 antag 90, TSG101-PTAP inh -2%, Rango release inh -18%, D3 ag 84* and Rango complex inh 8%.
Screening Cc1ccc(N(C(=O)CNC(=O)c2ccco2)C(C(=O)NC2CCCC2)c2cccnc2)cc1 (stereo not given) returned D3 antag -23, TSG101-PTAP inh -3%, Rango release inh -2%, MmCpn inh 1%, D3 ag 7 and Rango complex inh 1%.
For O=[N+]([O-])c1ccc(O)c(/C=N/n2c(CO)nc3ccccc32)c1 the results were D3 antag -54*, TSG101-PTAP inh 1%, Rango release inh inconclusive, MmCpn inh 1%, D3 ag -17 and Rango complex inh -1%.
CC(C)N(CCNC(=O)c1ccc(CS(=O)(=O)c2c(Cl)cccc2Cl)o1)Cc1ccccc1 was read as D3 antag -70*, TSG101-PTAP inh -1%, Rango release inh -7%, MmCpn inh -1%, D3 ag -22 and Rango complex inh 0%.
Screening CCc1ccc(C2C(C#N)=C(N)C(C#N)(C#N)C3=CCC(C(C)(C)C)CC32)cc1 (stereo not given) returned D3 antag -93*, TSG101-PTAP inh -5%, Rango release inh inconclusive, MmCpn inh 0%, D3 ag -12 and Rango complex inh inconclusive.
Screening COc1cc(/C=N/N2CCCCC2)cc([N+](=O)[O-])c1O returned D3 antag -65*, TSG101-PTAP inh -9%, Rango release inh 11%, MmCpn inh -2%, D3 ag -11 and Rango complex inh 1%.
CC(C)C(c1nnnn1C(C)(C)C)N1CCOCC1 (stereo not given) was read as D3 antag -61*, TSG101-PTAP inh -10%, Rango release inh -16%, MmCpn inh 0%, D3 ag -4 and Rango complex inh -3%.
Screening CCC(=O)c1ccc2c(c1)N(CCCN(C)C)c1ccccc1S2 returned D3 antag -109*, TSG101-PTAP inh -3%, Rango release inh -18%, D3 ag -90 and Rango complex inh -1%.
Screening COc1cccc(NC(=O)CSC2=Nc3ccccc3C3=NC(CC(=O)NCCc4ccccc4)C(=O)N23)c1 (stereo not given) returned D3 ag -3.
For N#Cc1c(NC(=O)c2ccc(-c3ccccc3[N+](=O)[O-])o2)sc2c1CCCC2 the results were D3 antag -117*, TSG101-PTAP inh -4%, Rango release inh 12%, MmCpn inh 0%, D3 ag -14 and Rango complex inh 0%.
Screening CCC1CCCCN1CCCNC(=O)C1CCCN(c2nn3c(=O)cc(C)nc3s2)C1 (stereo not given) returned D3 antag -2, TSG101-PTAP inh -7%, Rango release inh 18%, MmCpn inh 1%, D3 ag -1 and Rango complex inh 0%.
COc1ccccc1NC(=O)CC1Nc2ccccc2NC1=O (stereo not given) was read as D3 antag 5, TSG101-PTAP inh -8%, Rango release inh 12µM*, MmCpn inh -2%, D3 ag 0 and Rango complex inh inconclusive.
Screening Cc1ccc(C(=O)C2CCN(CC(=O)NC3CCCC3)CC2)cc1 returned D3 antag -15, TSG101-PTAP inh -4%, Rango release inh -17%, MmCpn inh 2%, D3 ag -19 and Rango complex inh 1%.
